Source: the supplement of paper PMC11732987, “Enantioselective OTUD7B fragment discovery through chemoproteomics screening and high-throughput optimisation” (Communications Chemistry, 2025)

How the values were obtained:
Assay in all cases: log2 ratio of Biotin-Ahx-Ub-VS probe labelling (fragment/DMSO); higher = less target engagement (more negative = stronger competition), active = hit call of the paper (q ≤ 0.05, log2 ratio ≤ -1)
Conditions in all cases: compound concentration: 200 uM; treatment time: 3 h
[1] = biological target: T1, ALG13 (UniProt Q9NP73)
T1 sequence (whole entry): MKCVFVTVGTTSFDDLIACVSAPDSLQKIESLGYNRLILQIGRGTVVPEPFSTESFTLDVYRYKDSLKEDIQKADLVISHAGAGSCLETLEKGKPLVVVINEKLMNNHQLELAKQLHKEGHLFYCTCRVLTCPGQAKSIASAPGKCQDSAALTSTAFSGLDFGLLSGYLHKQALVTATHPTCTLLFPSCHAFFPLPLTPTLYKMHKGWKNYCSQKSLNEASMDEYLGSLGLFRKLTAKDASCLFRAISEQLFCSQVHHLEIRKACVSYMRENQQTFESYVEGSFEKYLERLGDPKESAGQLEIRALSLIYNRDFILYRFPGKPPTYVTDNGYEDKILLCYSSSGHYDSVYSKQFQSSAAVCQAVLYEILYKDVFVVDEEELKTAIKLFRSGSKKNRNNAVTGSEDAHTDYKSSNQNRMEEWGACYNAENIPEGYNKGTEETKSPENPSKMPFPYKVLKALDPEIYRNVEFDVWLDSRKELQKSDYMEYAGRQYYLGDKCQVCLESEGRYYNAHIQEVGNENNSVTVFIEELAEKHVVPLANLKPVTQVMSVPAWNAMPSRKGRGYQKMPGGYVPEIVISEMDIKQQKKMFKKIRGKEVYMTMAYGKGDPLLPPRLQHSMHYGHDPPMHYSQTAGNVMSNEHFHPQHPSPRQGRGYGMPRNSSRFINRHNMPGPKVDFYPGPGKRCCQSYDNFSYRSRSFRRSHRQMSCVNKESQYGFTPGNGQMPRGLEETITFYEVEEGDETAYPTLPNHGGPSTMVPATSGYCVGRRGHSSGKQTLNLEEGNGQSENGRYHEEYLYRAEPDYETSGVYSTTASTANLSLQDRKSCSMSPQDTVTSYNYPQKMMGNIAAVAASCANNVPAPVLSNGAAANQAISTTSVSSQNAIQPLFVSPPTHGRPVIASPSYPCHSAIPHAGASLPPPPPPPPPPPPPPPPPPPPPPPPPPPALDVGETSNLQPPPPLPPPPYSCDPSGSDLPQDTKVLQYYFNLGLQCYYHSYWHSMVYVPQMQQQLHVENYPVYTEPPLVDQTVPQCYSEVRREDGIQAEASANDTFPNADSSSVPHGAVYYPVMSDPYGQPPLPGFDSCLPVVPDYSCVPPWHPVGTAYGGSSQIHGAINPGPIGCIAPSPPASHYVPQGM
Summary of the method: (§1)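 Triplicate samples of HEK293T lysate, 495 µg each, received fragment at 200 µM or vehicle for 3 h, followed by Biotin-Ahx-Ub-VS (0.5 µM final) for 1 h. After NeutrAvidin enrichment of labelled DUBs and LysC/trypsin digestion, peptides were run by diaPASEF LC-MS/MS. The values are average log2 fragment/vehicle ratios from global-median-normalised Spectronaut label-free quantities, tested by unpaired t-test on proteins having ≥2 unique peptides.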

[2] = biological target: ATXN3 (UniProt P54252)
Summary of the method: as §1

[3] = biological target: T2, BAP1 (UniProt Q92560)
T2 sequence (whole entry): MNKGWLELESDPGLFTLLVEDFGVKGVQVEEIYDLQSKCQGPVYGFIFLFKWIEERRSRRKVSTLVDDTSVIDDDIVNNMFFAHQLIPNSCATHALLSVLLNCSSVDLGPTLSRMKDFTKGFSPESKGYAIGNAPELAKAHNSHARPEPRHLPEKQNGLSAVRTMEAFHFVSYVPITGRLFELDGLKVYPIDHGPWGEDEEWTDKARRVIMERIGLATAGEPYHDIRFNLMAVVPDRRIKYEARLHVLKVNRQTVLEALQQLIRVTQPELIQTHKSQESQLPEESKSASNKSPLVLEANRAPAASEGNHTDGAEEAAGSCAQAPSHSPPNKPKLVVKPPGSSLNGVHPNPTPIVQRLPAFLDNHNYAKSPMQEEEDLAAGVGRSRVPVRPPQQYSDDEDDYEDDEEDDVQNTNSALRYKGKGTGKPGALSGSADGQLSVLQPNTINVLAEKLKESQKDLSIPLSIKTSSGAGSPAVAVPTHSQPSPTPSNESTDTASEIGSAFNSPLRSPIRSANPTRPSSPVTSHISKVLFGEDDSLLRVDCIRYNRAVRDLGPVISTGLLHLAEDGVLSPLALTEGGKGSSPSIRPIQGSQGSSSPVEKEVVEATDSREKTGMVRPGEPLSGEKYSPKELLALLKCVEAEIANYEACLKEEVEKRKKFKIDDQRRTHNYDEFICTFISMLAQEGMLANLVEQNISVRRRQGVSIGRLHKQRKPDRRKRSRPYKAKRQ
Summary of the method: as §1

[4] = biological target: EIF3F (UniProt O00303)
Summary of the method: as §1

[5] = biological target: EIF3H (UniProt O15372)
Summary of the method: as §1

[6] = biological target: T3, FAM105A (UniProt Q9NUU6)
T3 sequence (whole entry): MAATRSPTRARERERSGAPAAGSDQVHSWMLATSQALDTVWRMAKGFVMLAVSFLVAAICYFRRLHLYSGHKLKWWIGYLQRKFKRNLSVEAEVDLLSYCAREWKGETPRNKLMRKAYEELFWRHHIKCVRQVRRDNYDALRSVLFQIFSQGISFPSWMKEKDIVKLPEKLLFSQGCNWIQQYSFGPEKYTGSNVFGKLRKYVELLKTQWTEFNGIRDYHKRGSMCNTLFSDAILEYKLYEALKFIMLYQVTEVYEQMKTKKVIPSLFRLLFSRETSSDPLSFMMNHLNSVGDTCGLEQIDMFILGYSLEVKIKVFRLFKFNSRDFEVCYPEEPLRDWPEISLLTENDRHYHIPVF
Summary of the method: as §1

[7] = biological target: OTUB1 (UniProt Q96FW1)
Summary of the method: as §1

[8] = biological target: T4, OTUD4 (UniProt Q01804)
T4 sequence (whole entry): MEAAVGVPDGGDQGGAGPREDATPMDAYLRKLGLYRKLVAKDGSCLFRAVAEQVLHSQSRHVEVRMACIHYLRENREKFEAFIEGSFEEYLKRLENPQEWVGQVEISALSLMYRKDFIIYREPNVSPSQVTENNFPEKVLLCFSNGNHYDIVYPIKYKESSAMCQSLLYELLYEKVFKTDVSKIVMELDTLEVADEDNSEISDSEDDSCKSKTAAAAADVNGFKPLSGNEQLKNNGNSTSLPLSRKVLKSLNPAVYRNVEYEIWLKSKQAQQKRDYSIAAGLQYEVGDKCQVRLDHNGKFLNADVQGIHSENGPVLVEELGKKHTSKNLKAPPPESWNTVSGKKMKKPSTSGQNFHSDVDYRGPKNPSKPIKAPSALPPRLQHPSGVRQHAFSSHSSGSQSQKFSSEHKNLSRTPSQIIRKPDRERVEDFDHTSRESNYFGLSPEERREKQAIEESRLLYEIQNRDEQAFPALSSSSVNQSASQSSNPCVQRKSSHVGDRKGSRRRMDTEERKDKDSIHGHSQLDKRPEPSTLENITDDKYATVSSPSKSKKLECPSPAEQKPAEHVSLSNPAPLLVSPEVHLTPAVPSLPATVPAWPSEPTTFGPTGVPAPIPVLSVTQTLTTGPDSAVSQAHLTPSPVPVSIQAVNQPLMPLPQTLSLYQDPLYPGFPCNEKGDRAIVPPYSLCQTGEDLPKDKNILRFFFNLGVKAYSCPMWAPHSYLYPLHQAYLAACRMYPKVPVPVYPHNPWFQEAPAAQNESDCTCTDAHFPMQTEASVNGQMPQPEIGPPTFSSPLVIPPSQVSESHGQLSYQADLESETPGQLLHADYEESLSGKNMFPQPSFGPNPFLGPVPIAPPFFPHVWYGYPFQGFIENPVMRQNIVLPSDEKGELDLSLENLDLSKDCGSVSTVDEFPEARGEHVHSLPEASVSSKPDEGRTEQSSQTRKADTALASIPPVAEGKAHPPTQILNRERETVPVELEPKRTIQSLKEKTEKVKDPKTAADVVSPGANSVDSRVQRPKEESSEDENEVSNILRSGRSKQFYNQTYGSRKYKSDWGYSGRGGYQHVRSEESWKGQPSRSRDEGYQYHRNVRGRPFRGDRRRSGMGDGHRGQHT
Summary of the method: as §1

[9] = biological target: T5, OTUD5 (UniProt Q96G74)
T5 sequence (whole entry): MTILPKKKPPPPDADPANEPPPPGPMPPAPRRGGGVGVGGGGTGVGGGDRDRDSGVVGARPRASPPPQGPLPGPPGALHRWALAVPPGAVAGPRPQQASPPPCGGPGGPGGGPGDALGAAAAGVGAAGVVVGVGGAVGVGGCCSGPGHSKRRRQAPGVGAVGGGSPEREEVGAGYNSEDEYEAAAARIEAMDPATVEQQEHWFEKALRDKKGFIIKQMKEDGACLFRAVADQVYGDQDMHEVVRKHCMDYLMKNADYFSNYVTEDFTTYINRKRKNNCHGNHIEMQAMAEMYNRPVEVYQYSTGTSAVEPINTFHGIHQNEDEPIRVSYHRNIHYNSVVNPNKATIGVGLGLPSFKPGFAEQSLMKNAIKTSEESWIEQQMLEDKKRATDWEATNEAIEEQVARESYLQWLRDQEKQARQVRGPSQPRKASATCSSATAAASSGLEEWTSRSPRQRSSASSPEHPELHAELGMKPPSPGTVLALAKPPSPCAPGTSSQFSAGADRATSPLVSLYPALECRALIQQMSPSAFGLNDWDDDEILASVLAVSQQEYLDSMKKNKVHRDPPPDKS
Summary of the method: as §1

Measured: log2 ratio of Biotin-Ahx-Ub-VS probe labelling

Sequence of EIF3H (O15372 whole entry): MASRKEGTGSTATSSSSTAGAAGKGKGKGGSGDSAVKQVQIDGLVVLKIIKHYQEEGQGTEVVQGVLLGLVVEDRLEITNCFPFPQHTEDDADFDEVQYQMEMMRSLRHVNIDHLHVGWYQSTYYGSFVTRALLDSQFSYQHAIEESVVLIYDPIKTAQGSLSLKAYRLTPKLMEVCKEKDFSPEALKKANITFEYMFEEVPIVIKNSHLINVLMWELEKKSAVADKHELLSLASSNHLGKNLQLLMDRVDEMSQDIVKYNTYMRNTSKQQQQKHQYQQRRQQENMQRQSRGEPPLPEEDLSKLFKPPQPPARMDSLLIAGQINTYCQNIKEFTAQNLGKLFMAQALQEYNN
Sequence of ATXN3 (P54252 whole entry): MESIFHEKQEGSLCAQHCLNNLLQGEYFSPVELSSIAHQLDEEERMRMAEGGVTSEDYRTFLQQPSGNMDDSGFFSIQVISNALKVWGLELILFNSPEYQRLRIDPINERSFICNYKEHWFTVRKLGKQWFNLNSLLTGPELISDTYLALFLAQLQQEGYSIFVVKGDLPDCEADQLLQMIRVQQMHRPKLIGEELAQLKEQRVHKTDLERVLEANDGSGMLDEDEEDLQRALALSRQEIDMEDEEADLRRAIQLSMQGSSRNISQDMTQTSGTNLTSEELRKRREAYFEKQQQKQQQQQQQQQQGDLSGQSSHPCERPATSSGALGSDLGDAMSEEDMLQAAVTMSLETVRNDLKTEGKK
Sequence of EIF3F (O00303 whole entry): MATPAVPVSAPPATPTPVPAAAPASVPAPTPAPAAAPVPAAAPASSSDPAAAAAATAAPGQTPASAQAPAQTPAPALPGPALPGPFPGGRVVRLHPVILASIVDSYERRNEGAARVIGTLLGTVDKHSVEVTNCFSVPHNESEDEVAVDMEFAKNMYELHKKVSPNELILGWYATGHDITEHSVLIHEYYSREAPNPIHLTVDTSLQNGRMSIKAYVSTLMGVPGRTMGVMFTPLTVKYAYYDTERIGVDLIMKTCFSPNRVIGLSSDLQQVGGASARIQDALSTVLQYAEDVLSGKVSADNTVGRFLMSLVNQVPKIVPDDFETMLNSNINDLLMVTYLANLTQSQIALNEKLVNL
Sequence of OTUB1 (Q96FW1 whole entry): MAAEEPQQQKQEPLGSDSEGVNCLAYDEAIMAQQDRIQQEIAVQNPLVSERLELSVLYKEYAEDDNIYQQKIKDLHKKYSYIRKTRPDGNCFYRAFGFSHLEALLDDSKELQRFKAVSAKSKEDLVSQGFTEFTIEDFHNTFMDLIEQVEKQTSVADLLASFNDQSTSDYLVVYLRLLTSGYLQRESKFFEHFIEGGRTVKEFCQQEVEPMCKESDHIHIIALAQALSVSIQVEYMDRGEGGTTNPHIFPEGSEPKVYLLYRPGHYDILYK

O=C(CCl)Nc1cc(Cl)ccc1C(=O)O
inactive: [1] -0.0259 | [2] 0.182 | [3] -0.0627 | [4] -0.053 | [5] -0.119 | [6] -0.0511 | [7] 0.108 | [8] 0.038 | [9] -0.156
